Test results published in PubChem BioAssay (NCATS).
Records with an inconclusive call do not appear. Activity calls are given as the source filed them. Calls come from the whole dose curve; as a rule, active = well fitted curve in the direction sought with a large enough effect; inconclusive = small, poorly fitted or top-dose-only effect, or another doubt; inactive = no such curve, though single readings can be large; an effect the other way counts as inactive or inconclusive.

Legend:
[1] = Quantitative High-Throughput drug screen in 47 multiple myeloma cell lines against the NCATS MIPE library collection: KMS12PE_JCRB cell viability assay (AID 1918972); note: nearly all actives have a fitted effect of over 30% in size; note: potency is the fitted concentration of half-maximal effect
How it was run: (§1)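 We plated 500 myeloma cells per well, pinned in MIPE 4.0 compounds, and incubated for 48 hours at 37C. ATP was then quantified with CellTiter-Glo, with DMSO and media-only wells defining 100% and 0%.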

[2] = Quantitative High-Throughput drug screen in 47 multiple myeloma cell lines against the NCATS MIPE library collection: KMS20_JCRB cell viability assay (AID 1918973); note: nearly all actives have a fitted effect of over 45% in size; note: potency is the fitted concentration of half-maximal effect
How it was run: as §1

[3] = Quantitative High-Throughput drug screen in 47 multiple myeloma cell lines against the NCATS MIPE library collection: KMS26_JCRB cell viability assay (AID 1918975); note: nearly all actives have a fitted effect of over 45% in size; note: potency is the fitted concentration of half-maximal effect
How it was run: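 Relative luminescence from CellTiter-Glo served as the viability signal, referenced to DMSO-treated (100%) and cell-free medium (0%) controls. Treatment lasted 48 hours at 37C with 500 cells per well.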

[4] = Quantitative High-Throughput drug screen in 47 multiple myeloma cell lines against the NCATS MIPE library collection: MMM1_PLB cell viability assay (AID 1918976); note: potency is the fitted concentration of half-maximal effect; nearly all actives have a fitted effect of over 35% in size
How it was run: (§2)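 Plated at 500 cells per well, myeloma lines received MIPE 4.0 compounds by pin tool. Following 48 h culture at 37 °C, CellTiter-Glo luminescence gave viability relative to DMSO and media-only controls.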

[5] = Quantitative High-Throughput drug screen in 47 multiple myeloma cell lines against the NCATS MIPE library collection: MOLP8_DSMZ cell viability assay (AID 1918977); note: nearly all actives have a fitted effect of over 45% in size; note: potency is the fitted concentration of half-maximal effect
How it was run: as §2

[6] = Quantitative High-Throughput drug screen in 47 multiple myeloma cell lines against the NCATS MIPE library collection: OCIMY1_PLB cell viability assay (AID 1918979); note: nearly all actives have a fitted effect of over 35% in size
How it was run: as §2

[7] = Quantitative High-Throughput drug screen in 47 multiple myeloma cell lines against the NCATS MIPE library collection: MM1S_ATCC cell viability assay (AID 1918980); note: nearly all actives have a fitted effect of over 45% in size; note: potency is the fitted concentration of half-maximal effect
How it was run: as §2

[8] = Quantitative High-Throughput drug screen in 47 multiple myeloma cell lines against the NCATS MIPE library collection: MM1R_ATCC cell viability assay (AID 1918981); note: potency is the fitted concentration of half-maximal effect; nearly all actives have a fitted effect of over 35% in size
How it was run: as §2

[9] = Quantitative High-Throughput drug screen in 47 multiple myeloma cell lines against the NCATS MIPE library collection: LP1_DSMZ cell viability assay (AID 1918982); note: nearly all actives have a fitted effect of over 35% in size; note: potency is the fitted concentration of half-maximal effect
How it was run: as §2

[10] = Quantitative High-Throughput drug screen in 47 multiple myeloma cell lines against the NCATS MIPE library collection: KMS28PE_JCRB cell viability assay (AID 1918983); note: nearly all actives have a fitted effect of over 35% in size; note: potency is the fitted concentration of half-maximal effect
How it was run: as §2

[11] = Quantitative High-Throughput drug screen in 47 multiple myeloma cell lines against the NCATS MIPE library collection: KMS34_JCRB cell viability assay (AID 1918985); note: nearly all actives have a fitted effect of over 40% in size; note: potency is the fitted concentration of half-maximal effect
How it was run: as §2

[12] = Quantitative High-Throughput drug screen in 47 multiple myeloma cell lines against the NCATS MIPE library collection: OCIMY7_PLB cell viability assay (AID 1918987); conditions: OCI-MY7 myeloma viability, CellTiter-Glo ATP, 48 h; viability (% of DMSO): at 45.8 µM (top of the series); note: nearly all actives have a fitted effect of over 65% in size; note: potency is the fitted concentration of half-maximal effect
How it was run: as §2

[13] = Quantitative High-Throughput drug screen in 47 multiple myeloma cell lines against the NCATS MIPE library collection: OCIMY5_PLB cell viability assay (AID 1918988); note: nearly all actives have a fitted effect of over 65% in size; note: potency is the fitted concentration of half-maximal effect
How it was run: as §2

[14] = Quantitative High-Throughput drug screen in 47 multiple myeloma cell lines against the NCATS MIPE library collection: U266_ATCC cell viability assay (AID 1919864); note: nearly all actives have a fitted effect of over 35% in size; note: potency is the fitted concentration of half-maximal effect
How it was run: as §2

[15] = Quantitative High-Throughput drug screen in 47 multiple myeloma cell lines against the NCATS MIPE library collection: XG6_PLB cell viability assay (AID 1919865); note: nearly all actives have a fitted effect of over 40% in size; note: potency is the fitted concentration of half-maximal effect
How it was run: as §2

[16] = Quantitative High-Throughput drug screen in 47 multiple myeloma cell lines against the NCATS MIPE library collection: NCIH929_DSMZ cell viability assay (AID 1918978); note: nearly all actives have a fitted effect of over 35% in size; note: potency is the fitted concentration of half-maximal effect
How it was run: as §2

[17] = Quantitative High-Throughput drug screen in 47 multiple myeloma cell lines against the NCATS MIPE library collection: L363_DSMZ cell viability assay (AID 1918984); conditions: L363 myeloma viability, CellTiter-Glo ATP luminescence, 48 h; viability (% of control): at 45.8 µM (top of the series); note: nearly all actives have a fitted effect of over 40% in size; note: potency is the fitted concentration of half-maximal effect
How it was run: as §2

[18] = Quantitative High-Throughput drug screen in 47 multiple myeloma cell lines against the NCATS MIPE library collection: OPM1_PLB cell viability assay (AID 1918989); note: nearly all actives have a fitted effect of over 40% in size; note: potency is the fitted concentration of half-maximal effect
How it was run: as §2

[19] = Quantitative High-Throughput drug screen in 47 multiple myeloma cell lines against the NCATS MIPE library collection: KMS21BM_JCRB cell viability assay (AID 1918974); conditions: ATP luminescence, 48 h; viability: at 45.8 µM (top of the series); note: potency is the fitted concentration of half-maximal effect
How it was run: as §1

[20] = Quantitative High-Throughput drug screen in 47 multiple myeloma cell lines against the NCATS MIPE library collection: SKMM1_PLB cell viability assay (AID 1919863); conditions: SKMM1 myeloma viability, CellTiter-Glo ATP, 48 h; viability: hits give low values; note: nearly all actives have a fitted effect of over 35% in size; note: potency is the fitted concentration of half-maximal effect
How it was run: as §2

CC(C)CN(C[C@@H](O)[C@H](Cc1ccccc1)NC(=O)O[C@H]1CO[C@H]2OCC[C@H]21)S(=O)(=O)c1ccc(N)cc1
inactive: Potency [1] | Potency [5] | Potency [6] | Potency [11]
active: Potency [2] 2.96 µM | Potency [3] 3.32 µM | Potency [4] 20.9 µM | Potency [7] 2.35 µM | Potency [8] 1.32 µM | Potency [9] 3.72 µM | Potency [10] 20.9 µM | Potency [12] 2.96 µM | Potency [13] 2.35 µM | Potency [14] 1.32 µM | Potency [15] 3.72 µM

CC(C)N(CCCNC(=O)Nc1ccc(C(C)(C)C)cc1)C[C@H]1O[C@@H](n2cc(Br)c3c(N)ncnc32)[C@H](O)[C@H]1O
inactive: Potency [1] | Potency [17]
active: Potency [2] 5.26 µM | Potency [3] 26.4 µM | Potency [4] 18.7 µM | Potency [5] 18.7 µM | Potency [16] 23.5 µM | Potency [7] 23.5 µM | Potency [8] 20.9 µM | Potency [9] 23.5 µM | Potency [10] 14.8 µM | Potency [11] 20.9 µM | Potency [18] 23.5 µM | Potency [14] 20.9 µM | Potency [15] 20.9 µM

CC[C@H](C)C(=O)O[C@H]1C[C@H](O)C=C2C=C[C@H](C)[C@H](CC[C@@H](O)C[C@@H](O)CC(=O)O)[C@H]21
inactive: Potency [1] | Potency [2] | Potency [19] | Potency [5] | Potency [16] | Potency [6] | Potency [7] | Potency [9] | Potency [10] | Potency [17] | Potency [11] | Potency [12] | Potency [13] | Potency [18] | viability [20] 102% | Potency [15]

CC(C)Oc1cc(Nc2nc(N[C@@H](C)c3ccc(F)cn3)ncc2Cl)[nH]n1
active: Potency [1] 23.5 µM | Potency [2] 4.69 µM | Potency [19] 5.26 µM | Potency [16] 5.26 µM | Potency [7] 23.5 µM | Potency [8] 26.4 µM | Potency [17] 23.5 µM | Potency [12] 4.18 µM | Potency [13] 26.4 µM | Potency [15] 7.43 µM

CCC(=C(c1ccc(O)cc1)c1ccc(OCCNC)cc1)c1ccccc1
active: Potency [1] 23.5 µM | Potency [2] 5.9 µM | Potency [3] 26.4 µM | Potency [4] 20.9 µM | Potency [5] 26.4 µM | Potency [7] 20.9 µM | Potency [8] 23.5 µM | Potency [11] 26.4 µM | Potency [12] 16.6 µM | Potency [13] 18.7 µM | Potency [18] 18.7 µM | Potency [20] 20.9 µM | Potency [14] 29.6 µM | Potency [15] 6.62 µM

CC(C)n1c(C=C[C@H](O)C[C@H](O)CC(=O)O)c(-c2ccc(F)cc2)c2ccccc21
active: Potency [1] 3.32 µM | Potency [2] 20.9 µM | Potency [19] 29.6 µM | Potency [5] 2.96 µM | Potency [16] 13.2 µM | Potency [17] 4.18 µM | Potency [12] 4.18 µM | Potency [18] 5.26 µM | Potency [20] 16.6 µM | Potency [15] 16.6 µM

COc1ccc2c(c1)c(C1=C(c3c[nH]c4ccccc34)C(=O)NC1=O)cn2CCCN(C)C
active: Potency [1] 16.6 µM | Potency [2] 14.8 µM | Potency [19] 0.469 µM | Potency [16] 23.5 µM | Potency [8] 23.5 µM | Potency [17] 13.2 µM | Potency [11] 14.8 µM | Potency [13] 37.2 µM | Potency [18] 23.5 µM | Potency [14] 26.4 µM
inactive: Potency [9]

NC(=O)c1ncn([C@@H]2O[C@H](CO)[C@@H](O)[C@@H]2O)n1
active: Potency [7] 8.33 µM
inactive: Potency [1] | Potency [2] | Potency [19] | Potency [16] | Potency [6] | Potency [9] | Potency [10] | Potency [12] | Potency [18] | Potency [15]

CC[C@H](NC(=O)[C@H](C)NC)C(=O)N1C[C@@H](O)C[C@H]1Cc1c(-c2[nH]c3cc(F)ccc3c2C[C@H]2C[C@H](O)CN2C(=O)[C@H](CC)NC(=O)[C@H](C)NC)[nH]c2cc(F)ccc12
inactive: Potency [10]
active: Potency [1] 11.8 µM | Potency [2] 4.69 µM | Potency [19] 0.526 µM | Potency [16] 20.9 µM | Potency [7] 3.32 µM | Potency [8] 0.418 µM | Potency [9] 20.9 µM | Potency [12] 1.87 µM | Potency [18] 13.2 µM | Potency [15] 4.18 µM

CCC=CC[C@H]1C(=O)CC[C@@H]1CC(=O)OC
active: Potency [4] 10.5 µM
inactive: Potency [1] | Potency [2] | Potency [19] | Potency [5] | Potency [16] | Potency [6] | Potency [9] | Potency [10] | Potency [17] | Potency [11] | Potency [18] | viability [20] 144% | Potency [14] | Potency [15]

N#CC(c1ccc(Cl)cc1)c1c(Cl)cc(-n2ncc(=O)[nH]c2=O)cc1Cl (configuration not stated)
active: Potency [1] 13.2 µM | Potency [2] 3.72 µM | Potency [19] 0.235 µM | Potency [16] 18.7 µM | Potency [7] 20.9 µM | Potency [8] 2.64 µM | Potency [17] 16.6 µM | Potency [12] 4.69 µM | Potency [18] 5.9 µM | Potency [15] 14.8 µM
inactive: Potency [3] | Potency [5] | Potency [6] | Potency [10]
